An excerpt weighted towards active compounds, which were near 0.45% of everything screened.
Menin-MLL TR inh: qHTS Assay for Inhibitors Targeting the Menin-MLL Interaction in MLL Related Leukemias: Competition With Texas Red Labeled MLL-derived Mutant Peptide; AID 1768, 2009; hit rate 0.23% among 270,000; Potency, µM (titrated, usually from 61.6 µM), for the others: at the top dose FP activity change, negative = inhibition, hits mostly inhibitors; Menin + Texas Red MLL mutant peptide, fluorescence polarization; active = well fitted inhibition curve with a large enough effect in the polarisation, with a control signal flat, not every such curve was filed as active; inconclusive = small, poorly fitted or top-dose-only effect, or effect the other way, or a change in a side signal; inactive = no such curve, though single readings can be large or run the other way; the % refers to the polarisation; note: potency is the fitted concentration of half-maximal effect; % of control where 0% means no effect
Target sequence (O00255 whole entry, looked up): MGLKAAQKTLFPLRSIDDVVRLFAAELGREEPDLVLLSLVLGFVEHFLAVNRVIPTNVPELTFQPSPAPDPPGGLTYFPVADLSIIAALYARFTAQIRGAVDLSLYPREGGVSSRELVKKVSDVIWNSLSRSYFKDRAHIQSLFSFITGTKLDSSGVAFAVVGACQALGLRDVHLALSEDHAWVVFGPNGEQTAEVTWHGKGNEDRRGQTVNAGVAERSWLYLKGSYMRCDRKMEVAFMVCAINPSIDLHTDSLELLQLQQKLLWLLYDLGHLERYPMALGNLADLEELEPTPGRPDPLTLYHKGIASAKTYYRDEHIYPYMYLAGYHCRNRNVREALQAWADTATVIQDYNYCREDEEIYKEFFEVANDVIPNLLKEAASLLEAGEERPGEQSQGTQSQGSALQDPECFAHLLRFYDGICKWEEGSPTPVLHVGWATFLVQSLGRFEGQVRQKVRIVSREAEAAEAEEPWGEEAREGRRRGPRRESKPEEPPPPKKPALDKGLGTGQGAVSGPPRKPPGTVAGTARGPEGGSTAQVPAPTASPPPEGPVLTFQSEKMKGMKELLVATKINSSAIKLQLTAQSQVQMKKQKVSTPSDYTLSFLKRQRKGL
Menin-MLL FL inh: qHTS Assay for Inhibitors Targeting the Menin-MLL Interaction in MLL Related Leukemias: Competition With Fluorescein Labeled MLL-derived Peptide | Fluorescence polarization, fluorescein-MLL peptide displacement from menin | FP activity change, % at 61.4 µM | 290,000 tested, under 10 active | AID 1766, 2009; active = well fitted curve in the direction sought with a large enough effect in the polarisation, not every such curve was filed as active; inconclusive = small, poorly fitted or top-dose-only effect, or effect the other way, or a change in a side signal; inactive = no such curve, though single readings can be large or run the other way; the % refers to the polarisation; note: % of control where 0% means no effect
aGlu spleen mod: qHTS Assay for Inhibitors and Activators of Human alpha-Glucosidase From Spleen Homogenate; hit rate 0.006% among 240,000; Potency, µM (titrated, usually from 79.9 µM), without a hit: at the top dose activity change, negative = inhibition, most hits filed as inhibitors; AID 2112, 2009; human spleen homogenate, 4-MU-alpha-glucoside fluorescence;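 note: potency is the fitted concentration of half-maximal effect; 0% = enzyme with vehicle and -100% = no enzyme basal signal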
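Human spleen homogenate (1 ug) incubated with compounds and 1 mM 4-methylumbelliferyl-alpha-D-glucopyranoside in pH 5.0 citrate/phosphate buffer, 37 C, 40 min. Stopped at pH 10; 4-MU fluorescence (Ex 365/Em 440 nm); AC50 by Hill fit.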
GAA glycogen: qHTS Assay for Inhibitors and Activators of Human alpha-Glucosidase Cleavage of Glycogen; Lysosomal alpha-glucosidase (Homo sapiens), P10253; recombinant GAA, glycogen substrate, Amplex Red glucose oxidase fluorescence; Potency, µM (highest dose often 76.4 µM), for the others: at the top dose activity change, negative = inhibition, hits mostly inhibitors; hit rate 0.38% among 300,000;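 note: potency is the fitted concentration of half-maximal effect; 0% = full enzyme reaction and -100% = no-enzyme basal signal; the screen sought inhibitors and activators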
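qHTS, 1536-well; enzyme 4 nM final; cpd up to 77 uM; substrate bovine liver glycogen 30 ug; 50 mM citrate/phosphate pH 5.0, 0.01% Tween-20; 37 C, 40 min; Amplex Red detection 45 min RT; Hill fit → AC50.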
GAA inh: qHTS Assay for Inhibitors of Human alpha-Glucosidase as a Potential Chaperone Treatment of Pompe Disease; Lysosomal alpha-glucosidase (Homo sapiens), P10253; purified human GAA, 4-MU-alpha-glucoside fluorescence; Potency, µM (series often up to 76.9 µM), inactives show top-dose activity change, negative = inhibition, most hits filed as inhibitors; hit rate 0.005% among 200,000; AID 1466, 2008;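 note: potency is the fitted concentration of half-maximal effect; plate controls were uninhibited enzyme wells for no effect and no-enzyme background for full effect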
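AC50 values come from Hill fits of compound titrations (up to 77 uM) against 4 nM human enzyme. Substrate 4-methylumbelliferyl-alpha-D-pyranoside at 400 uM, pH 5.0 citrate buffer, 20 min room temperature; fluorescence Ex 365/Em 440 after alkaline stop.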
MLL CXXC-DNA inh: qHTS Fluorescence Polarization Assay for Inhibitors of MLL CXXC domain - DNA interaction | Histone-lysine N-methyltransferase 2A (Homo sapiens), Q03164 | MLL-CXXC / FITC-HOXA9 DNA fluorescence polarization | Potency, µM (series often up to 115 µM), without a hit: at the top dose activity change, negative = inhibition, most hits filed as inhibitors | hit rate 0.037% among 290,000; active = well fitted inhibition curve with a large enough effect in the polarisation, with a control signal flat, not every such curve was filed as active; inconclusive = small, poorly fitted or top-dose-only effect, or effect the other way, or a change in a side signal; inactive = no such curve, though single readings can be large or run the other way; the % refers to the polarisation; note: potency is the fitted concentration of half-maximal effect
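Purified MLL-CXXC (added from a 7 uM solution) was preincubated 5 min at ambient with pinned compounds in 50 mM Tris-HCl pH 7.5, 50 mM NaCl, 1 mM DTT, 0.05% BSA. Fluorescein-labeled HOX-A9 DNA (50 nM solution) followed, 30 min, then polarization read.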
Starred values were filed as active, the others as inactive; ? = inconclusive; . = no result given; [ ] = another dose, or the depositor's remark. Unless noted, calls come from the whole dose curve; as a rule, active = well fitted curve in the direction sought with a large enough effect; inconclusive = small, poorly fitted or top-dose-only effect, or another doubt; inactive = no such curve, though single readings can be large; an effect the other way counts as inactive or inconclusive.

SMILES	Menin-MLL TR inh	Menin-MLL FL inh	aGlu spleen mod	GAA glycogen	GAA inh	MLL CXXC-DNA inh
O=C(NCc1ccccn1)C(=O)NN=C1CCCCCCC1	-12.1%	0.3	1.6%	31.6µM*	-7.7%	?
CCS(=O)(=O)N1CCc2cc(C(=O)Nc3ccc(OC)c(Cl)c3)ccc21	.	.	.	-18.7%[76.3 µM]	.	.
COC(=O)c1c(C)sc(-c2c(-c3ccc4c(c3)OCCO4)[nH]c3[nH]c(=O)[nH]c(=O)c23)c1O	.	.	.	25.1µM*	.	.
COc1ccc(CCNC(=O)c2cn(C)c3ccc(S(=O)(=O)N4CCOCC4)cc3c2=O)cc1OC	.	.	.	6.9%[76.3 µM]	.	-15.3%
O=C1/C(=C/c2cccs2)Cc2ccccc21	25.7%	8.6	-8.6%	-2.6%	-5.4%	7.4%
CC(C)N=c1scc(-c2ccco2)n1/N=C/c1ccc(O)c(O)c1	?	2.9	-2.1%	7.08µM*	-12.8%	6.9%
Cc1ccc(NNC(=O)c2c(F)cccc2Cl)cc1C	.	3.8	-1.8%	25.1µM*	.	-5.7%
CN(C)S(=O)(=O)c1cc(NC(=O)CN2CCN(c3ccc(O)cc3)CC2)ccc1Cl	-10.4%	1.0	.	7.08µM*	-17.9%	-6.0%
Cc1ccc(O)c(-c2cc3ccccc3[nH]2)c1	?	4.5	5.9%	31.6µM*	?	12.5%
COc1ccccc1OCCn1c(C(C)Oc2ccccc2)nc2ccccc21 (stereo not given)	.	.	.	-11.7%[76.3 µM]	.	.
COCCCNC(=S)NNC(=S)Nc1ccc(OC)cc1	.	2.8	0.9%	4.47µM*	.	-6.2%
CNc1c(N)c(=O)oc2ccccc12	10.0%	-1.6	-7.9%	-4.1%	6.3%	3.0%
Cc1ccc(S(=O)(=O)Nc2nc(C)c(NC(=O)OCCCl)s2)cc1	9.7%	-2.2	-6.0%	22.2µM*	-4.0%	-4.2%
CN=c1scc(C)n1/N=C/c1cc(Br)c(O)c(OC)c1	?	-1.6	-1.3%	12.7%	-1.8%	-4.7%
CC(C)=CCn1cnc2c1c(=O)n(C)c(=O)n2C	-11.8%	0.0	6.5%	.	.	.
CCOc1cccc(CNc2ccc(O)cc2)c1OCc1ccc(Cl)cc1	31.6µM*	-1.3	0.4%	?	-1.8%	-0.8%
Cc1nc2nc(NCc3ccc(Cl)cc3)[nH]n2c(=O)c1Cc1ccccc1	.	.	.	13.3%[76.3 µM]	.	.
COC(=O)[C@@H]1CC[C@H](C)[C@@H](c2ccc(C)cc2)N1C(=O)c1ccc(/C=N\OC[C@@H](C)[C@H](OCc2ccccc2)C(C)C)cc1	-24.5%[11.7 µM]	1.6[11.7 µM]	-2.7%[17.4 µM]	.	.	.
COc1cc2c3nnc(-c4ccccc4)c-3cn(Cc3ccccc3F)c2cc1OC	12.6µM*	?	2.1%	-5.0%	7.6%	5.7%
Cc1cc(NS(=O)(=O)c2ccccc2)cc(Cl)c1O	17.7%	1.1	-2.3%	20µM*	-11.2%	-8.2%
Cc1cn([C@H]2C[C@H](N=[N+]=[N-])[C@H](CO)O2)c(=O)[nH]c1=O	-5.6%	-1.9	.	.	.	1.3%
CCN1CCN(CC(=O)N2CCCC(C(=O)c3ccc(Oc4ccccc4)cc3)C2)CC1 (stereo not given)	4.9%	-4.1	-19.2%	7.94µM*	6.5%	14.9%
COc1ccc(/C=N/Nc2nonc2N)cc1OC	?	5.6	3.2%	15.8µM*	0.3%	8.0%
CC1(C)CC(NC(=O)c2ccccc2)CC(C)(C)N1	12.7%	-2.5	.	11.2%[76.3 µM]	.	-3.1%
COC(=O)c1ccc(C(/C=C/[C@@H](C)C(=O)NCc2ccccc2)NC(=O)OCc2ccccc2)cc1 (stereo not given in full)	-1.6%	2.5	-12.9%	.	.	.

Bioassay records as filed in PubChem.
